Source: PubChem BioAssay (University of Pittsburgh Molecular Library Screening Center)
HIV RNase H inh-1: inhibitors of HIV-1 reverse transcriptase RNase H; RT-RNase H RNA/DNA duplex cleavage, fluorescence; inhibition, % at 10 µM; P04585; hit rate 1.9% among 65,000; in the data active = inhibition above about 50%
HIV RNase H inh-2: confirmation of HIV-1 reverse transcriptase RNase H inhibitors; shares compounds with HIV RNase H inh-1; Recombinant RT RNase H, fluorescent RNA/DNA duplex cleavage; AID 651; inhibition, % at 10 µM; hit rate 39% among 1,000; in the data active = inhibition above about 48%
The depositor's hits bear a star; ? = inconclusive. Shown is part of a subset that was picked to be rich in hits.

SMILES	HIV RNase H inh-1	others
COc1cccc(OCc2nc3c4cnn(-c5ccccc5)c4ncn3n2)c1	49.0
CCN(CC)c1nc(C)c2c(c1C#N)CC(C)(C)OC2	-8.2
N#CC1=C(N)N(c2ccc(Oc3ccccc3)cc2)C(=O)C1	-0.9
CC(C)n1c(SCC(N)=O)nc2c1c(=O)[nH]c(=O)n2C	60.6*	HIV RNase H inh-2=4.2
Cc1cccc(N(C)c2cc(C)nc3nc(C)nn23)c1	-17.3
Cc1ccc(NC(=O)C2CCN(S(=O)(=O)c3c(C)n[nH]c3C)CC2)nc1	-16.7
Cc1ccc(S(=O)(=O)N2CCN(C(=O)CSc3nnnn3C)C2)cc1	-14.4
COc1cccc2cc3c(=O)n(-c4ccccc4)nc-3oc12	52.7*
CCCCCn1c(=O)c(C(=O)NCc2ccncc2)c(O)c2ccccc21	82.7*	HIV RNase H inh-2=56.8*
O=C(c1cccs1)N(Cc1ccccn1)Cc1ccco1	-1.5
Cc1cc(C(F)(F)F)nc(SCC(=O)NC2=NC(=O)C(C)S2)n1 (stereo not given)	60.3*	HIV RNase H inh-2=?
COC(=O)C1C(c2ccccc2)C(C(=O)N2CCOCC2)C1c1ccccc1 (stereo not given)	-10.3
COc1ccc(CCNC(=O)C2CCN(S(=O)(=O)c3cnc[nH]3)CC2)cc1OC	-19.9
COc1ccc(-c2cc(C(=O)Nc3cnn(Cc4ccccc4C)c3)no2)cc1OC	86.5*	HIV RNase H inh-2=17.4
COc1cccc(C=Nc2ccc3c(c2)OCCO3)c1O	-2.1
Cc1ccccc1CS(=O)(=O)CCC(=O)NCc1ccccn1	-23.1
COc1cccc(C(c2sc3nc(C)nn3c2O)N2CCC3(CC2)OCCO3)c1 (stereo not given)	-23.6
O=C(N1CCCC1)n1c(Cc2ccccc2)nc2ccccc21	-17.3
CCOC(=O)c1c(NC(=O)c2cc(C3CC3)on2)sc(C(C)=O)c1C	68.0*	HIV RNase H inh-2=50.6
CCN(CC)S(=O)(=O)c1ccc(-c2nnc(SCC(=O)N3CCOCC3)o2)cc1	-7.5
Cc1cc(=S)n(-c2ccccc2)n1C	0.2
CCN(CC)S(=O)(=O)c1ccc2[nH]cc(C(=O)NCCC3=CCCCC3)c(=O)c2c1	-5.5
CCOC(=O)CCSc1nc(C)cc(C(F)(F)F)c1C#N	-28.7
NC(=O)c1c(NC(=O)CSc2nnc(-c3ccccc3)n2CC2CCCO2)sc2c1CCC2 (stereo not given)	19.8
COc1ccc(-c2nnc3sc(C4CCCCC4)nn23)cc1OC	-0.7
SMILES	HIV RNase H inh-1	others
CCn1c(SCc2nc3cc(OC)c(OC)cc3c(=O)[nH]2)nnc1-c1ccncc1	6.8
Cc1ccccc1-n1c(SC/C(O)=C(\C#N)c2nc3ccccc3[nH]2)nnc1-c1ccncc1	13.7
Cc1cc2n(n1)C(c1ccccc1Cl)Nc1ccccc1-2 (stereo not given)	-13.2
CC(O)c1c(OCc2ccccc2)ncnc1OCc1ccccc1 (stereo not given)	-23.4
COc1ccc(-c2ccc(-c3noc(-c4ccccc4)n3)c(OC)n2)cc1	2.1
CCCn1c2c(c(O)c(C(=O)Nc3nc(C)cs3)c1=O)CCCC2	-1.0
CCOc1ccc(-c2nnc3ccc(SCC(=O)N4CCN(c5ccccc5)CC4)nn23)cc1	-25.2
Cc1cc2nc(SCCN3CCCC3)[nH]c2cc1C	-7.5
Cc1cc(C(=O)Nc2sc3c(c2C#N)CCCC3)no1	2.5
Cc1nc(C)c(C(=O)NCc2ccccc2Cl)o1	32.9
CC(C)Sc1nc2sc3c(c2c2nnc(SCC(=O)NCc4ccco4)n12)CCCC3	86.5*	HIV RNase H inh-2=66.9*
CCCCOc1ccccc1NC(=O)CSc1nnnn1C(C)(C)C	-24.9
COc1ccccc1N1CCN(C(c2cccs2)c2nnnn2C2CCCC2)CC1 (stereo not given)	7.4
CC(C)c1ccc2oc(-c3ccc(NC(=O)c4ncn[nH]4)cc3)nc2c1	74.0*	HIV RNase H inh-2=58.2*
c1ccc2sc(N3CN(CCN4CCOCC4)CN(c4nc5ccccc5s4)C3)nc2c1	-43.0
COc1ccccc1N1CCN(C(=O)c2cc(-c3cccs3)on2)CC1	-0.4
O=C(Nc1ccc2oc(-c3ccccc3Cl)nc2c1)c1ncn[nH]1	-11.2
COc1ccc(Cc2nn3c(Cn4nnc5ccccc54)nnc3s2)cc1	6.1
Cc1ccc(CSc2nnc(-c3ccco3)n2N)cc1	2.8
O=c1[nH]c(CN2CCC(c3nc4ccccc4s3)CC2)nc2sc3c(c12)CCC3	7.4
COc1ccc(C(=O)CSc2nnc(-c3ccc(C)cc3)o2)cc1	25.9
CSCCC(NC(=O)c1ccc(C)o1)C(=O)O (stereo not given)	-10.9
O=C(Cn1c(=O)n(Cc2ccco2)c(=O)c2c3c(sc21)CCCC3)Nc1ccccc1	22.5
Cc1ccc2nc(NC(=O)CSc3nc4c(c(=O)n3C)SC(C)C4)sc2c1 (stereo not given)	79.0*	HIV RNase H inh-2=42.3
